For assay [1], the target named is Cytochrome P450 2C9 (Homo sapiens) (UniProt P11712). Nature of the assay: qHTS Assay for Inhibitors and Substrates of Cytochrome P450 2C9 (AID 883). Further: nearly all actives have a fitted effect of over 60% in size. Further: potency means the concentration at half of the fitted maximal effect. On activity change, negative = inhibition: on the % scale 0 is the no-effect control and ±100 the full control effect. Put shortly: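 10nM CYP2C9 + 100uM Luciferin-H (=KM), 25mM KPO4; cpd 10 min 37C; NADPH regen, 60 min 37C; stop/detect with P450 Glo-Buffer 20 min; luminescence. Norm. to 57uM sulphaphenazole as full inhibition.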
The target of assay [2] is Cytochrome P450 3A4 (Homo sapiens) (UniProt P08684). Nature of the assay: qHTS Assay for Inhibitors and Substrates of Cytochrome P450 3A4 (AID 884). Further: nearly all actives have a fitted effect of over 50% in size. Further: potency means the concentration at half of the fitted maximal effect. On activity change, negative = inhibition: series mostly up to about 57 µM; on the % scale 0 is the no-effect control and ±100 the full control effect. An outline of the steps:
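20 nM human CYP3A4 with 25 uM Luciferin-PPXE (at KM) in 200 mM KPO4, preincubated 10 min with compound; NADPH regeneration started a 60 min RT reaction. Luciferin detected by luminescence, normalized to 57 uM ketoconazole as full inhibition.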
For orientation: Quantitative high-throughput screening tests each substance at several concentrations.

Assay [3] has the same target. Nature of the assay: qHTS Assay for Activators of Cytochrome P450 3A4 (AID 885). Further: nearly all actives have a fitted effect of over 65% in size. An outline of the steps:
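Steps: enzyme/substrate mix dispensed; compound added, 10 min RT; NADPH regeneration solution added, 60 min RT; luciferin detection buffer stops reaction; 20 min later luminescence measured.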

For assay [4], the target named is Cytochrome P450 2D6 (Homo sapiens) (UniProt P10635). Nature of the assay: qHTS Assay for Inhibitors and Substrates of Cytochrome P450 2D6 (AID 891).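 Further: luciferin methyl ether substrate demethylated by CYP2D6 with NADPH regeneration; on the % scale 0 is the no-effect control and ±100 the full control effect; nearly all actives have a fitted effect of over 60% in size.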 Put shortly:
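Human CYP2D6 (5 nM) with 30 uM Luciferin-ME EGE (at Km) in 100 mM KPO4, compound preincubated 10 min, then NADPH regeneration system for 60 min at room temperature. Luciferin read by luminescence; normalized to 1.43 uM quinidine.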

Assay [5] addresses Cytochrome P450 2C19 (Homo sapiens) (UniProt P33261). Nature of the assay: qHTS Assay for Inhibitors and Substrates of Cytochrome P450 2C19 (AID 899). Further: nearly all actives have a fitted effect of over 60% in size. Further: potency means the concentration at half of the fitted maximal effect. Put shortly:
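Luminescent read-out of luciferin formed from Luciferin-H EGE (10uM, equal to KM). Enzyme 5nM in 50mM KPO4; compound added, 10 min at 37C, then NADPH regenerating system for 60 min at 37C. Full inhibition defined by 57uM ketoconazole.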

Several values for one entry are separate records, joined by “and”; a condition that tells them apart may be missing. Equal entries are not always repeated. Records with an inconclusive call do not appear. More than one record can exist for a structure, and the calls need not agree. Activity calls are given as the source filed them. The call rests on the fitted dose curve; in most records, active means well fitted curve in the direction sought with a large enough effect; inconclusive means small, poorly fitted or top-dose-only effect, or another doubt; inactive means no such curve, though single readings can be large; an effect the other way counts as inactive or inconclusive.

The record followed here is PubChem BioAssay (NCATS).

Chain of Cytochrome P450 3A4 (Homo sapiens) (P08684 whole entry, looked up): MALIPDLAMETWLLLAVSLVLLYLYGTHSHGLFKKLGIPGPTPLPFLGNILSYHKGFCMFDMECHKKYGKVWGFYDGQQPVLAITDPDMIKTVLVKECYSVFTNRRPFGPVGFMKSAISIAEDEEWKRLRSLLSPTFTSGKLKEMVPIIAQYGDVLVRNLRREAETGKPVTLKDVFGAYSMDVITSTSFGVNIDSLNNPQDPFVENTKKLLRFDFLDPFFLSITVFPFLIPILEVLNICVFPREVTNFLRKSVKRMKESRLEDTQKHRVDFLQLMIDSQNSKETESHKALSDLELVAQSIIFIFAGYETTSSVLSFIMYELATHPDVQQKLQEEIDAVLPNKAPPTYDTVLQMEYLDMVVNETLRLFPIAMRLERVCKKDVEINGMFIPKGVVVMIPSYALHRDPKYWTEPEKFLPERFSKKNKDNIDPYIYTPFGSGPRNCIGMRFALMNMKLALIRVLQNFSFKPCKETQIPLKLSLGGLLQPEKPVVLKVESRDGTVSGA
Chain of Cytochrome P450 2C19 (Homo sapiens) (P33261 whole entry, looked up): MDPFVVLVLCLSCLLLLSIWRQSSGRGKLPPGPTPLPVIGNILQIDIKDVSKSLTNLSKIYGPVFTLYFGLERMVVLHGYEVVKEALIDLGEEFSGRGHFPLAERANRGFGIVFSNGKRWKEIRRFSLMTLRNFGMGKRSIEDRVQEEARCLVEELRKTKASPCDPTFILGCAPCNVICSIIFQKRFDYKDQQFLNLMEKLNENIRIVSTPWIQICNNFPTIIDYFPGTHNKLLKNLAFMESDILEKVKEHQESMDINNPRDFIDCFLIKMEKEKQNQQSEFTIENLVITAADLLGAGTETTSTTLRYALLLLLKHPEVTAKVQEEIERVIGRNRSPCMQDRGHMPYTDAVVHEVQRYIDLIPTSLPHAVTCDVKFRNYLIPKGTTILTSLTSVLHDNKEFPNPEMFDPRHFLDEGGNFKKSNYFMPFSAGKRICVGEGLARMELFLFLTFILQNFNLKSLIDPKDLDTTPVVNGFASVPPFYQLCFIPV
Chain of Cytochrome P450 2D6 (Homo sapiens) (P10635 whole entry, looked up): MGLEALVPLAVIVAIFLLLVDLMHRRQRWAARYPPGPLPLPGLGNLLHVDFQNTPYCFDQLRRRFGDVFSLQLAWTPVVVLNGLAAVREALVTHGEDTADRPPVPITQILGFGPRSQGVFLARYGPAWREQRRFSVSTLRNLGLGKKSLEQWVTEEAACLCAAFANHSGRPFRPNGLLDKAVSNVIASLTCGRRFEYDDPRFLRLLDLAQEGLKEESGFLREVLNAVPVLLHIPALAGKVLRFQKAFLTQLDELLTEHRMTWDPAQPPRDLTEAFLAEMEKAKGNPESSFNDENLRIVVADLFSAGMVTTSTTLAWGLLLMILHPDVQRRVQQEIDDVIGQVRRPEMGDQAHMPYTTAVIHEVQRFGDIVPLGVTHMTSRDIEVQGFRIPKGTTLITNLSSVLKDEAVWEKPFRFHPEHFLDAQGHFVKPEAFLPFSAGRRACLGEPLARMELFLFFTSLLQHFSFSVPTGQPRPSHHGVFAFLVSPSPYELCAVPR
Chain of Cytochrome P450 2C9 (Homo sapiens) (P11712 whole entry, looked up): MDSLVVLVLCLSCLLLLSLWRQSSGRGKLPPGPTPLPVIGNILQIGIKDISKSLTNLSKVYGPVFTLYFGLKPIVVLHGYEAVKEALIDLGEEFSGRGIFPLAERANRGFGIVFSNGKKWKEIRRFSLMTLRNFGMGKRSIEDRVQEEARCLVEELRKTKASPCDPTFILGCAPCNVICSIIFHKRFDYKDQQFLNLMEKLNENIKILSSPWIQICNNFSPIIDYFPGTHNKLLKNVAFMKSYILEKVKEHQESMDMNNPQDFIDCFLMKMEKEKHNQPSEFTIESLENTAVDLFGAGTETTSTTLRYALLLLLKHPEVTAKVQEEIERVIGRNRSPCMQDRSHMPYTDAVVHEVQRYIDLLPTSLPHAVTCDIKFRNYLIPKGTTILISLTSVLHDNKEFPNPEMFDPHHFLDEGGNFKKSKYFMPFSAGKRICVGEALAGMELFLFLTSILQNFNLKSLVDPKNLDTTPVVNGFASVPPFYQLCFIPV

Turning to `C=CCC(O)CC1C2C(CC(O)CC=C)C3C1C3C2OC(C)(C)C` (centres undefined), the Potency result in assay [1] and in assay [4] was “inactive” in each case. Further, the Potency is 1.58 µM (active) in assay [2] and 0.794 µM (active) in assay [5]. For the same compound, in assay [3], the activity change, positive = activation is -98.2% [at 11.4 µM] (inactive).
Regarding `CCCCCCC1Cc2cc(OC)c(OC)cc2C(C(C(=O)OCC)C(=O)OCC)O1` (centres undefined), the Potency result in assay [1] and in assay [4] was “inactive” in each case. Besides, the Potency was 3.16 µM (active) and 1.58 µM (active) in assay [2]; “inactive and 3.16 µM (active)” in assay [5]. Besides, the activity change, positive = activation in assay [3] was -66.2% [at 11.4 µM] (inactive) and -65.3% [at 11.4 µM] (inactive).
Turning to `C=CCOC(=O)C(C(C)=O)C(NC(=O)OC)c1cccs1` (centres undefined), the Potency result in assay [1] and in assay [4] was “inactive” in each case. Besides, the values for the Potency in assay [2] and in assay [5] were 3.16 µM (active) and 0.398 µM (active), respectively. Moreover, in assay [3], the activity change, positive = activation is -101% [at 11.4 µM] (inactive).
Take `COc1ccc(OC2C(O)COC2/C=C/C#Cc2ccc(F)cc2F)cc1` (centres undefined): the Potency in assay [1] was 2.51 µM (active); in assay [2], 3.98 µM (active) and 3.16 µM (active). Further, the activity change, positive = activation in assay [3] is -91.9% [at 11.4 µM] (inactive) and -66.3% [at 11.4 µM] (inactive). Besides, the Potency result in assay [4] and in assay [5] was “inactive” in each case.
For `CC#CC(C)C(OCOC)C(CC(C)Cc1cc(Br)cc(OCc2ccccc2)c1OC)OC` (centres undefined), the Potency entry in assay [1], in assay [4] and in assay [5] was “inactive” each time. Moreover, the Potency in assay [2] was 3.16 µM (active). In assay [3], the activity change, positive = activation was -76.2% [at 11.4 µM] (inactive).
For `COc1ccc(OCC2CN3C(CCC(C)C3c3ccc(Br)cc3)C(=O)O2)cc1` (centres undefined), the Potency entry in assay [1], in assay [4] and in assay [5] was “inactive” each time. Also, the Potency in assay [2] is 3.98 µM (active). For the same compound, in assay [3], the activity change, positive = activation is -46.6% [at 11.4 µM] (inactive) and -70% [at 11.4 µM] (inactive).
For `CC1CN2C(CCC(C)C2c2ccc(Br)cc2)C(=O)O1` (centres undefined), the Potency entry in assay [1] and in assay [4] was “inactive” each time. Moreover, the activity change, negative = inhibition in assay [2] was -15.8% [at 11.4 µM] (inactive) and -28.1% [at 11.4 µM] (inactive). The activity change, positive = activation in assay [3] was -51.1% [at 11.4 µM] (inactive). In addition, the Potency entry in assay [5] is “inactive and 501 nM (active)”.
For `CC(=O)c1ccc(OC2C(O)COC2/C=C/c2ccc(Cl)cc2)cc1` (centres undefined), the Potency entry in assay [1], in assay [4] and in assay [5] was “inactive” each time. In assay [2], the activity change, negative = inhibition is -27.7% [at 11.4 µM] (inactive). Moreover, in assay [3], the activity change, positive = activation was -50% [at 11.4 µM] (inactive).
As to `COC(=O)C1=C(C)N(Cc2ccccc2)[C@]23O[C@](C(=O)OC)(C(=O)N2C1c1ccccc1)C1CCCC(=O)C13` (some centres undefined), the Potency entry in assay [1], in assay [4] and in assay [5] was “inactive” in each case. Besides, in assay [2], the activity change, negative = inhibition is -22.3% [at 11.4 µM] (inactive). For the same compound, the activity change, positive = activation in assay [3] is -50.6% [at 11.4 µM] (inactive).
Consider `CN(C)c1cccc(OC2C=CC(C#Cc3ccccc3)OC2CO)c1` (centres undefined), for which the Potency result in assay [1] and in assay [4] was “inactive” each time. Also, the Potency in assay [2] and in assay [5] was 3.98 µM (active) throughout. For the same compound, the activity change, positive = activation in assay [3] was -83.1% [at 11.4 µM] (inactive).
`Cc1cc(F)ccc1OC1C=CC(c2ccc3c(c2)OCO3)OC1CO` (centres undefined): the Potency in assay [1] and in assay [2] was 3.16 µM (active) throughout. Besides, the activity change, positive = activation in assay [3] is -72.5% [at 11.4 µM] (inactive). In addition, the Potency entry in assay [5] was “inactive”.
As for `COC(=O)C/C=C\[C@@H](C)[C@@H](/C=N\O[C@@H](C)c1cc(-c2c(C)cc(C)cc2C)no1)NS(=O)(=O)c1ccc(C)cc1`, the Potency is 2.51 µM (active) in assay [1], 3.16 µM (active) in assay [2] and 3.16 µM (active) in assay [5]. Further, the activity change, positive = activation in assay [3] was -103% [at 11.4 µM] (inactive).
Take `COC(=O)NC(c1cccc(F)c1)[C@]1(C(C)=O)CCCC1=O` (some centres undefined): the Potency result in assay [1] and in assay [4] was “inactive” in each case. Also, the activity change, negative = inhibition in assay [2] is -13.9% [at 11.4 µM] (inactive).
As to `CCOC(=O)OCC1OC(C#Cc2ccccc2)C=CC1Oc1cccc(N(C)C)c1` (centres undefined), the values for the Potency in assay [1], in assay [2] and in assay [5] were 2.51 µM (active), 3.98 µM (active) and 1.58 µM (active), respectively. The activity change, positive = activation in assay [3] is -91.5% [at 11.4 µM] (inactive).
Taken in the same sequence, the figures for `C=C(C)C(O)/C=C/c1ccc(Br)cc1` (centres undefined) were 3.16 µM (active), 3.98 µM (active), 0.02 µM (active) and -65.3% [at 11.4 µM] (inactive).
The matching figures for `COc1ccc(O[C@H]2C=C[C@@H](c3ccccc3)O[C@H]2COC(=O)CC/C(C)=N\OC[C@@H](O)[C@H]2O[C@H]3OC(C)(C)O[C@H]3[C@@H]2O)cc1`: 1.58 µM (active), 3.98 µM (active), 0.005 µM (active) and -92.2% [at 11.4 µM] (inactive).
Regarding `COC(=O)NC(c1ccccc1)C(C#N)C(=O)OC` (centres undefined), the Potency result in assay [1] and in assay [4] was “inactive” in each case. Further, in assay [2], the activity change, negative = inhibition was -16.5% [at 11.4 µM] (inactive).
With `CCCCc1nc2c(c3c1CC(C)OC3)CN(CCC(C)C)CC2` (centres undefined), the Potency result in assay [1] and in assay [5] was “inactive” in each case. Also, the Potency in assay [2] is 3.98 µM (active). Moreover, the activity change, positive = activation in assay [3] was -60.1% [at 11.4 µM] (inactive).
As to `COC(=O)/C=C/C1c2ccccc2C(OC)C1C` (centres undefined), the Potency entry in assay [1], in assay [4] and in assay [5] was “inactive” each time. Moreover, the activity change, negative = inhibition in assay [2] was -4.29% [at 11.4 µM] (inactive).
